The subject of this assay is VDR:RXRa (NR concentration 270 nM, RXRa partner concentration 90 nM). In words: PBM binding z-score (relative to random genomic background probes); higher = stronger binding; sequences stand for … in GC…GCGATTGACAGCGTAGAATGAAGG
As for the experimental part:
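Protein-binding microarray (Agilent 4x180K custom design, double-stranded 60-nt probes: 5' GC cap, 34-nt variable region, 24-nt constant primer region; full probe sequence given). Purified or IVT nuclear receptor:RXRα heterodimers (3:1 NR:RXRα, mostly 270:90 nM) or homodimers were incubated for 1 h in PBS with 2% milk and no ligand, then detected with Alexa488 antibodies. Fluorescence from o1-orientation probes (~5 replicates averaged) was converted to z-scores against 500 random hg19 background probes. Variable regions are seed direct-repeat (DR0–DR5) sites, all their single-nucleotide variants and half-site ablations.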
The sequence CCGAATAGGTTATGGGGCATTCAGGCAACGGTGA displayed a PBM binding z-score of 0.258.
The same measure for ATCGAAAGGTCGAGGTGAGTCTAGAGAAAGGGAA: 3.21; for TCTTGTAGATCAATGGTTAAGAAAGCCGAAGCCT: 0.403; for AGTCAAAGTTAACTAGGTAACGTAAGATTCAGCT: -0.0453.
As to CCTGCTAGGTCATAGTCAGCTAATCTACAGTATG, the PBM binding z-score was found to be 1.28.
Sequence ATCTCTAGGTAACTAGTTCAGTGAAAGAGAGGAC showed a PBM binding z-score of 0.369.
In the case of TAGCCTAGGACATTCAGGGGCCAGTATAGAAAGC, the PBM binding z-score was -0.174.
Regarding TCATATAGGTAATACAAGTGAAAGTCGGCATCTA, the PBM binding z-score was 1.24.
The figure for ATCTCTAGGTAACAAGTTCAGAGAAAGAGAGGAC is 2.01; for ATCTCTAAGTAACCAAGTTCAGTGAATGCCGAAC it is 2; for CCTACTGGGCCAAATGTCATTGATTCCAATGCTC it is 0.0339.
In the case of ACGAGCAGGCCAAGGGTCACTCAAGATTAGTCCG, the PBM binding z-score is 2.72.
The sequence AGAATGATGTTATTAAGATCAGGGAATTGCGGTC registered a PBM binding z-score of 0.0323.
With ATCACTAGGTAAAAGTTCAGTGAATCCCGAGGAT, the PBM binding z-score came to 1.34.
GCTATTAGTTGAAAGGGCAAACGAATGATTCTCG had a PBM binding z-score of 0.622.
The figure for CGTCCAAGGTCAGAGAGGTCCGTGAATGCCGAGT is 4.73; for TCAGATAGGTAAATGCTAGGTGAAAGTCCGATCT it is 0.407; for CCTTACGGGTCACTGACAGGTTATAGAATTTGGA it is 3.69.
Turning to TCCTATAGGTAAATGCTAGGTGAAAGTCCGATCT, the PBM binding z-score stood at 0.359.
On to GGAACGAGGGCAAGTTGATAGCTGAGTTTGATGG, for which the PBM binding z-score worked out at 0.643.
The figure for CAAACTCGGTCAAAGGTCAAAGTCGAGCCAACCA is 6.22; for CCTTACGGGTCACTGACAGGTTATTGCATTTGGA it is 3.93; for CAAACTAGGTCACAGAAGTCAAAGTCCGTGCGTA it is 3.91.
The same measure for GCGACTGGGGCACCAGCAGGTTACCATAACTTAA: -0.157; for TCTGCTAGGTCACCGATGGTCAGCTAATCTGCTA: 2.17.
The same measure for TTACCAAGGTGAGGGTCGTTGATCCCTCTGTAGA: 0.884; for TGTCCAAGTTCAAAGGTAACGTAAGTATCCACAC: 4.6; for CATACAGGGTCAACTAGGCCAGAGTAGGGACGGC: 5.1.
On to CCTACTGGGCCATTCAGAGGTCATTTATCATATG, for which the PBM binding z-score came to 3.73.
As for AGAACGAGGGCACGCTGGGTTGATAGCAGAGTAG, the PBM binding z-score was 2.53.
The same measure for TCATATAGGTAATACAGGTGAAAGACGGCATCTA: 1.02.
CCTTACGGGTCACGAGGTTAAAGCACGACGAGCG gave a PBM binding z-score of 5.59.
CGTCCAAGGTCAATACTAGGTCAGTGAAAGCATT displayed a PBM binding z-score of 4.63.
The figure for TCTACTAGGTCAACGATGGTCAGCTAATCTGCTA is 2.27; for GCGACTGGGGCATCAGCAGGTTACCGTAACTTAA it is -0.147.
The sequence GCATATAGGTTATACAAGGTGAAAGTCCGATTGT registered a PBM binding z-score of 1.57.
The figure for TCTACTAGGTCAGTTGGTCAGCTAACGAGCTGCC is 0.701; for CGAACGAGGGCATGAGTTGATAGTAAATGCCGAT it is 1.17.
GAATATAGGTAATACAAGGTGAAAGTCCGATTGT gave a PBM binding z-score of 0.758.
GCGCGGAGGACAAGGTCAGAGCTTTGTCCGTAGA showed a PBM binding z-score of 1.4.

(Values after the supplement of paper PMC6555819.)
